PubChem BioAssay (EPA / NIEHS)
Records with an inconclusive call do not appear. Active and inactive are the calls of the source. Rule for the calls, unless noted: active = hit-call score of the fitted dose curve at least 0.9, where 1 is the maximum; inactive = score below 0.9.

Experiments:
[1] = CCTE_Deisenroth_AIME_384WELL_CTox_Active: Cytotoxicity Assessment (CTOX) in CCTE's 384-well Estrogen Receptor Transactivation Assay with AIME metabolic competence (metabolism positive), Deisenroth Lab (AID 2284037; active = hit-call score of the fitted dose curve at least 0.9, where 1 is the maximum;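 note: chemicals first conditioned 2 h by alginate-bound induced rat liver S9 before cells; activity means signal loss indicating cell death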)
Outline: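 Chemicals pre-incubated 2 hours with alginate-immobilised phenobarbital/beta-naphthoflavone-induced male Sprague Dawley rat liver S9, then conditioned medium applied 24 hour to VM7Luc4E2 cells. Viability by fluorogenic protease substrate; 10-point series 0.002 - 200 uM.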

[2] = target: Estrogen receptor (Homo sapiens) (UniProt P03372); assay: CCTE_Deisenroth_AIME_384WELL_LUC_Inactive: CCTE's 384-well Estrogen Receptor Transactivation Assay without AIME metabolic competence (ERTA luciferase; metabolism negative), Deisenroth Lab (AID 2284038; active = hit-call score of the fitted dose curve at least 0.9, where 1 is the maximum;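 note: VM7Luc4E2 breast cells given medium preincubated 2 h with S9-free microspheres; hits raise estrogen receptor luciferase signal so potencies reflect agonists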)
Outline: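 Metabolism-negative mode: AIME lids stamped in alginate-water, no hepatic S9. 2 h chemical incubation → medium onto VM7Luc4E2 ERTA, 24 h. Readout luciferase luminescence; gain-of-signal fit vs 17beta-estradiol. Conc. 0.002 - 200 uM.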

[3] = CCTE_Deisenroth_AIME_384WELL_CTox_Inactive: Cytotoxicity Assessment (CTOX) in CCTE's 384-well Estrogen Receptor Transactivation Assay without AIME metabolic competence (metabolism negative), Deisenroth Lab (AID 2284039; active = hit-call score of the fitted dose curve at least 0.9, where 1 is the maximum;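 note: cell viability via live-cell protease substrate cleaved to fluorescent probe; cells exposed 24 h to medium preincubated 2 h with alginate-water beads without S9; loss of fluorescence signal means loss of viability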)
Outline: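 Fluorescence from a live-cell protease substrate, read after 24 h in VM7Luc4E2 cells, indicated viability. Test medium came from a 2 h AIME step without hepatic S9 (alginate-water microspheres); concentrations spanned 0.002 - 200 uM, single technical replicate per run.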

[4] = target: Estrogen receptor (Homo sapiens) (UniProt P03372); assay: CCTE_Deisenroth_AIME_384WELL_LUC_Shift: CCTE's 384-well Estrogen Receptor Transactivation Assay with AIME metabolic competence data shift (ERTA luciferase; difference in metabolism positive and negative), Deisenroth Lab (AID 2284041);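 note: shift is response with S9 minus without S9 so positive means metabolism raised ER signal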
Outline: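 Chemicals (0.002–200 uM, 10 points) pre-incubated 2 h with alginate-encapsulated induced male Sprague Dawley rat liver S9 or S9-free, then medium applied 24 h to VM7Luc4E2 cells; luciferase. Endpoint is per-concentration difference, S9-positive minus negative.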

DIO2 (gene 1734) = assay: CCTE_GLTED_hDIO2: CCTE's human Deiodinase 2 (DIO2) Inhibition Assay, Great Lakes Toxicology and Ecology Division (GLTED) Lab (AID 2284050; active = hit-call score of the fitted dose curve at least 0.9, where 1 is the maximum)
Outline: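 Triplicate cell-free incubations (3 h) of human DIO2 with chemical preceded colorimetric Sandell-Kolthoff quantitation of liberated iodide; DMSO served as negative control for curve fitting.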

DIO3 (gene 1735) = assay: CCTE_GLTED_hDIO3: CCTE's human Deiodinase 3 (DIO3) Inhibition Assay, Great Lakes Toxicology and Ecology Division (GLTED) Lab (AID 2284055; active = hit-call score of the fitted dose curve at least 0.9, where 1 is the maximum;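 note: potency is for inhibition seen as loss of released iodide signal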)
Outline: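 Steps: incubate adenovirus-produced hDIO3 with chemical for 3 hours; detect freed iodide via cerium-arsenic Sandell-Kolthoff colorimetry; compare with DMSO baseline.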

[5] = CCTE_Shafer_MEA_dev_active_electrodes_number: CCTE's Neural Network Formation Assay for Number of Active Electrodes, Shafer Lab (AID 2284040; active = hit-call score of the fitted dose curve at least 0.9, where 1 is the maximum;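 for AC50: potency for loss of active electrodes versus DMSO so lower counts are hits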)
Outline: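 Developing rat cortical networks on MEAs, exposed DIV 0–12. Value is the AUC of active-electrode counts (≥5 spikes/min) from days 5, 7, 9, 12, relative to DMSO.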

[6] = CCTE_Shafer_MEA_dev_burst_rate: CCTE's Neural Network Formation Assay for Burst Rate, Shafer Lab (AID 2284042)
Outline: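 Developmental network assay measuring how 12-day exposure of rat cortical neuron cultures alters bursting on extracellular MEA recordings. Values are AUC of well-mean burst rate across four recording days, relative to DMSO vehicle.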

[7] = CCTE_Shafer_MEA_dev_per_burst_interspike_interval: CCTE's Neural Network Formation Assay for Burst Interspike Interval, Shafer Lab (AID 2284044);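 note: mean spike spacing inside bursts as AUC over recordings on days 5 7 9 12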
Outline: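 Rat cortical primary cultures, 16 electrodes/well; compound from plating, renewed with full media change DIV 5 and 9. Spikes via adaptive detector; per-burst ISI well-mean over active bursting electrodes; AUC of DIV 5/7/9/12 recordings; loss-direction fit vs DMSO.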

[8] = CCTE_Shafer_MEA_dev_burst_duration_mean: CCTE's Neural Network Formation Assay for Mean Burst Duration, Shafer Lab (AID 2284045);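 for AC50: curve fitted for loss meaning shorter burst duration than DMSO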
Outline: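 Rat cortical cultures, 1.5 x 10^5 cells/well with laminin drop; continuous dosing days 0–12, media plus treatment refreshed DIV 5, 9. AxIS adaptive spike detection; mean single-electrode burst duration, AUC over four recordings, negative direction vs DMSO.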

[9] = CCTE_Shafer_MEA_dev_interburst_interval_mean: CCTE's Neural Network Formation Assay for Mean Interburst Interval, Shafer Lab (AID 2284046);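 note: well-mean interburst interval of bursting electrodes as AUC over four recording days; curve fitted for decrease in interburst interval relative to DMSO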
Outline: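 Network formation assay in primary rat cortical cultures, exposed from DIV 0 to 12. Mean interburst interval per well, integrated as AUC over four recordings.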

[10] = CCTE_Shafer_MEA_dev_inter_network_spike_interval_mean: CCTE's Neural Network Formation Assay for Mean Inter-network Spike Interval, Shafer Lab (AID 2284047)
Outline: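 Compound was given at plating to primary rat cortical neurons and renewed with full medium changes on DIV 5 and 9. Extracellular activity was recorded on days 5, 7, 9, 12; AUC values were fitted for loss relative to DMSO control.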

[11] = CCTE_Shafer_MEA_dev_network_spike_number: CCTE's Neural Network Formation Assay for Number of Network Spikes, Shafer Lab (AID 2284048);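 note: synchronized bursts across electrodes counted on days 5 7 9 12 and integrated as AUC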
Outline: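 Rat cortical primary cultures on 48-well MEA (16 electrodes/well); continuous exposure DIV 0–12, full medium and treatment exchange DIV 5, 9. Readout: network spike count, AxIS adaptive detection, recordings DIV 5/7/9/12 collapsed to AUC; loss-of-signal fit, DMSO baseline.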

[12] = CCTE_Shafer_MEA_dev_network_spike_peak: CCTE's Neural Network Formation Assay for Mean Number of Electrodes in Network Spike, Shafer Lab (AID 2284049);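 for AC50: fitted for loss of signal meaning fewer electrodes in network spikes than DMSO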
Outline: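 Network-spike peak electrode count from recordings on days 5, 7, 9 and 12 was combined as trapezoidal area under the curve. Rat cortical cultures were treated continuously from plating, with compound renewed at each feed (DIV 5, 9); fits versus DMSO.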

[13] = CCTE_Shafer_MEA_dev_spike_duration_mean: CCTE's Neural Network Formation Assay for Mean Spike Duration, Shafer Lab (AID 2284051);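 note: mean network spike duration pooled as area under curve over DIV 5 to 12 recordings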;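 for AC50: potency for a decrease in mean network spike duration versus DMSO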
Outline: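 With DMSO as baseline, loss of mean network spike duration was scored from extracellular recordings of rat cortical neurons on MEA plates. Exposure spanned plating to DIV 12; the four recording days were collapsed into one AUC value.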

[14] = CCTE_Shafer_MEA_dev_per_network_spike_spike_number_mean: CCTE's Neural Network Formation Assay for Mean Number of Spikes in a Network Spike, Shafer Lab (AID 2284053)
Outline: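 First, rat cortical cells (1.5 x 10^5/well) were seeded onto MEA wells; second, dosing began at plating and was refreshed on DIV 5 and 9; finally, network-spike spike counts across DIV 5–12 were summarized as AUC.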

[15] = CCTE_Shafer_MEA_dev_bursting_electrodes_number: CCTE's Neural Network Formation Assay for Number of Bursting Electrodes, Shafer Lab (AID 2284043; active = hit-call score of the fitted dose curve at least 0.9, where 1 is the maximum)
Outline: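 Rat cortical primary neurons, 48-well MEA, 16 electrodes/well; dosing DIV 0–12, re-dosed with full media change DIV 5, 9. Recordings DIV 5/7/9/12, AxIS adaptive spike detector; bursting electrode = ≥1 burst/2 min. AUC across days; loss of signal vs DMSO.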

[16] = CCTE_Shafer_MEA_dev_AB: CCTE's Alamar Blue Assay for Cytotoxicity in the Neural Network Formation Assay, Shafer Lab (AID 2284083; active = hit-call score of the fitted dose curve at least 0.9, where 1 is the maximum;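 note: resazurin reduction fluorescence as viability of cultured neurons; twelve days of exposure from plating with re-dosing on DIV 5 and 9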)
Outline: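 Cytotoxicity companion to the developmental MEA: primary rat cortical neurons, 12-day exposure starting day 0, compound refreshed DIV 5 and 9; resazurin fluorescence, fitted against DMSO vehicle.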

Measured: AC50

Sequence of Estrogen receptor (Homo sapiens) (P03372 whole entry, looked up): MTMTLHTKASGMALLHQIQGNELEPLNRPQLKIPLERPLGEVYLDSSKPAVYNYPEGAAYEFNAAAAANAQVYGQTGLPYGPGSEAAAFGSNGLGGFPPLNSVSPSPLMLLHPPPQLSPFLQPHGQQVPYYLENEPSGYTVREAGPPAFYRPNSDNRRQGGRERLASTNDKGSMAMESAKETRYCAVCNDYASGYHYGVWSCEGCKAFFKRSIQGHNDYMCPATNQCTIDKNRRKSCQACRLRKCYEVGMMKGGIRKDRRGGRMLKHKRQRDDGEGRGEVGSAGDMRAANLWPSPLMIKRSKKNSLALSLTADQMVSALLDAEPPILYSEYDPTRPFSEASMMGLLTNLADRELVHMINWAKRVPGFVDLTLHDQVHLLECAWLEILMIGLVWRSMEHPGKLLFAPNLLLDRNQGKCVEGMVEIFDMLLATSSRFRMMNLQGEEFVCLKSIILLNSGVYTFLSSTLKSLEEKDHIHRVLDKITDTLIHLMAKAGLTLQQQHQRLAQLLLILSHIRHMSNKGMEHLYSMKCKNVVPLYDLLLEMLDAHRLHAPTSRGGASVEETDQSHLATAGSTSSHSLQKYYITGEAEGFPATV

O=C1C=CC(=O)N1c1ccccc1
inactive: [1] | [2] | [3] | [4]

CCCCCCCCCCCCCC[P+](CCCC)(CCCC)CCCC
active: DIO2 (gene 1734) 17.1 µM | DIO3 (gene 1735) 3.56 µM

CCOC(OCC)OCC
inactive: [1] | [2] | [4]

NC(=O)C(F)(F)C(F)(F)C(F)(F)C(F)(F)C(N)=O
inactive: [5] | [6] | [7] | [8] | [9] | [10] | [11] | [12] | [13] | [14]

CCCCCCCC/C=C\CCCCCCCC(=O)OCC(O)CO (centres undefined)
inactive: [2] | [3] | [4]
active: DIO2 (gene 1734) 38.5 µM | DIO3 (gene 1735) 21.3 µM

O=S(=O)(O)CCC(F)(F)C(F)(F)C(F)(F)C(F)(F)C(F)(F)C(F)(F)C(F)(F)C(F)(F)F
inactive: [6] | [7] | [8] | [9] | [10] | [11] | [12] | [13] | [14]

CO[Si](C)(CCC(F)(F)C(F)(F)C(F)(F)C(F)(F)C(F)(F)C(F)(F)F)OC
inactive: [6] | [7] | [8] | [9] | [10] | [11] | [12] | [13] | [14]

OCC(F)(F)C(F)(F)C(F)(F)CO
inactive: [5] | [6] | [15] | [7] | [9] | [10] | [11] | [12] | [13] | [14]
active: [8] 15 µM

OC(O)C(F)(F)C(F)(F)F
inactive: [6] | [7] | [8] | [9] | [10] | [11] | [12] | [13] | [14]

OCC(F)(F)C(F)(F)C(F)(F)C(F)(F)C(F)(F)C(F)(F)C(F)(F)C(F)(F)CO
active: [5] 15 µM | [12] 22.5 µM | [13] 15 µM | [16] 24.4 µM
inactive: [6] | [15] | [7] | [8] | [9] | [10] | [11] | [14]

C=C(C)C(=O)OCC(F)(F)C(F)(F)C(F)(F)C(F)F
active: DIO2 (gene 1734) 34 µM | DIO3 (gene 1735) 14.2 µM

NC(=O)C(F)(F)C(F)(F)C(F)(F)C(F)F
inactive: [6] | [7] | [8] | [9] | [10] | [11] | [12] | [13] | [14]

O=S(=O)(O)CCC(F)(F)C(F)(F)C(F)(F)C(F)(F)F
inactive: [5] | [6] | [15] | [7] | [8] | [9] | [10] | [11] | [12] | [13] | [14]

OCC(F)(F)C(F)(F)C(F)(F)C(F)(F)C(F)(F)C(F)(F)CO
active: [5] 0.65 µM
inactive: [6] | [15] | [7] | [8] | [9] | [10] | [11] | [12] | [13] | [14]

OCC1CCCO1 (centres undefined)
inactive: [2] | [4]

CC(C)(C)c1cc(Cc2cc(C(C)(C)C)c(O)c(C(C)(C)C)c2)cc(C(C)(C)C)c1O
inactive: [1] | [2] | [4]

C=CC(=O)OCC(F)(F)C(F)(F)C(F)(F)C(F)(F)C(F)(F)C(F)(F)C(F)(F)C(F)F
active: DIO2 (gene 1734) 10.3 µM

N#Cc1ccccc1O
inactive: [1] | [2] | [3] | [4]

O=C(c1ccccc1)c1ccc(O)cc1O
inactive: [1] | [4]
active: [2] 40.3 µM

CNS(=O)(=O)C(F)(F)C(F)(F)C(F)(F)C(F)(F)C(F)(F)C(F)(F)C(F)(F)C(F)(F)F
inactive: [5] | [6] | [15] | [7] | [8] | [9] | [10] | [11] | [12] | [13] | [14]

CCN=c1cc2oc3cc(NCC)c(C)cc3c(-c3ccccc3C(=O)OCC)c-2cc1C
active: DIO2 (gene 1734) 154 µM | DIO3 (gene 1735) 157 µM

O=S(=O)(Cl)C(F)(F)C(F)(F)C(F)(F)C(F)(F)C(F)(F)C(F)(F)C(F)(F)C(F)(F)F
active: DIO2 (gene 1734) 66 µM
